The list is not random: actives were taken first. Their share in the collection is about 6.3%.
Gal4-VP16 FLuc = VP16 counterscreen qHTS for inhibitors of ROR gamma transcriptional activity | Drosophila S2 Gal4-VP16 UAS-luciferase, luminescence, 20 h | Potency, µM (doses to about 53.6 µM), for inactives: at the top dose activity, negative = inhibition, most hits filed as inhibitors | actives 3.5% (n = 310,000) | AID 2546, 2010;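 also: Gal4-VP16 expression switched on by copper sulfate through the metallothionein promoter; % is scaled to controls: 0 for no effect and ±100 for the full control effect; nearly all actives have a fitted effect of over 50% in size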
HepG2 viability = qHTS for Inhibitors of TGF-b: Cytotox Counterscreen. HepG2 CAGA-GFP viability, ATP luminescence, 18 h. Potency, µM (top dose mostly 46.1 µM), for inactives: at the top dose activity change, negative = cytotoxicity, actives largely listed as cytotoxic. actives 0.76% (n = 410,000). AID 588856, 2011
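CellTiter-Glo luminescence gave cytotoxicity after 18 hours at 37 degrees C. The cells were HepG2 CAGA-GFP in 1% FBS DMEM, stimulated with 500 pg/mL TGF-beta after compound addition. %Activity was normalised to no-cell wells (complete cell-killing) and DMSO (no toxicity), and curves were fitted and classified.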
ATXN viability = Viability Counterscreen for Primary qHTS for Inhibitors of ATXN expression; actives 0.49% (n = 400,000); S2 cells (HEK-293 line with an ATXN2-luciferase reporter) viability, CellTiter-Fluor protease fluorescence, 24 h; Potency, µM (titrated, usually from 56.7 µM), usual class: cytotoxic; also: nearly all actives have a fitted effect of over 40% in size
ATXN2 expr inh = Primary qHTS for Inhibitors of ATXN expression | HEK-293 ATXN2-luciferase reporter, luminescence, 24 h | Potency, µM (highest dose often 57 µM), for the others: at the top dose activity change, negative = inhibition, usual class: inhibitors | actives 0.72% (n = 360,000); also: % is scaled to controls: 0 for no effect and ±100 for the full control effect; nearly all actives have a fitted effect of over 55% in size
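qHTS (up to 57 uM final) was run with 24 h compound exposure of reporter cells at 37 °C. Each well was multiplexed: SteadyGlo luminescence measured ATXN2-luciferase expression after a fluorogenic Gly-Phe-AFC viability readout (25 uM final).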
RORg inh = qHTS for inhibitors of ROR gamma transcriptional activity; Nuclear receptor ROR-gamma (Mus musculus), P51450; Drosophila S2 Gal4-RORgamma UAS-luciferase reporter, 20 h; Potency, µM (titrated, usually from 53.6 µM), for the others: at the highest dose activity change, negative = inhibition, actives largely listed as inhibitors; actives 5.4% (n = 310,000); also: % is scaled to controls: 0 for no effect and ±100 for the full control effect; nearly all actives have a fitted effect of over 60% in size
Target sequence (P51450 whole entry, looked up, the tested form may be a part): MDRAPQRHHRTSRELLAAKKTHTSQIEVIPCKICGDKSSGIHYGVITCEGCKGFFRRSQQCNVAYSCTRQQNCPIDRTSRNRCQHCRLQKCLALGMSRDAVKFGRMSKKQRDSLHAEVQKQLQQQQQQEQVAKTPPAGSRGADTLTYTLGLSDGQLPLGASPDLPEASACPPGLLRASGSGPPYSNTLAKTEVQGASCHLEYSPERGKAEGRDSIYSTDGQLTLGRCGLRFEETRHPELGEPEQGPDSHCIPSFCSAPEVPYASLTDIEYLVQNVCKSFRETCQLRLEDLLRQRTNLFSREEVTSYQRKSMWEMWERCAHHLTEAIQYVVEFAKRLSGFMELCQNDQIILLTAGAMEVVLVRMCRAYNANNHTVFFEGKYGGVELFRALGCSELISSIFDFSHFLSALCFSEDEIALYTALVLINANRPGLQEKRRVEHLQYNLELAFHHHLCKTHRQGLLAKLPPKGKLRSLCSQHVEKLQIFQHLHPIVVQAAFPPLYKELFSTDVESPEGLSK
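Drosophila S2 cells stably expressing Gal4-DBD/mouse RORγ fusion under metallothionein promoter plus UAS-luciferase; compound 1 h, then 700 uM CuSO4 induction for 20 h at ambient temperature; inhibition read as reduced luminescence.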
TGFb inhibitor = qHTS for Inhibitors of TGF-b. HepG2 CAGA-GFP TGF-b/SMAD3 reporter, GFP fluorescence, 18 h; TGF-beta stimulated, 500 pg/mL final. Potency, µM (highest dose often 46.1 µM), inactives show at the top dose activity, negative = inhibition, most hits filed as inhibitors. actives 1.2% (n = 410,000). AID 588855, 2011; also: % is scaled to controls: 0 for no effect and ±100 for the full control effect; nearly all actives have a fitted effect of over 65% in size
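GFP signal (ex488/em500-530) from TGF-beta-stimulated HEPG2 CAGA-GFP cells, 500 pg/mL final, 18 h at 37 degrees C in DMEM plus 1% FBS, normalized to unstimulated and DMSO-stimulated controls.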
An asterisk follows results filed as active; i = inactive; ? = inconclusive; . = no result given; [ ] = remark or other dose. Calls follow the shape of the dose curve; as a rule, active = well fitted curve in the direction sought with a large enough effect; inconclusive = small, poorly fitted or top-dose-only effect, or another doubt; inactive = no such curve, though single readings can be large; an effect the other way counts as inactive or inconclusive. Potency is read from the fitted curve at half-maximal effect.

SMILES	Gal4-VP16 FLuc	HepG2 viability	ATXN viability	ATXN2 expr inh	RORg inh	TGFb inhibitor
CN(C)S(=O)(=O)c1ccc(NC(=S)NC(=O)C2CCC2)cc1	-25%	-6%	i	0%	?	0%
CC(Cc1cccs1)NC(=O)Nc1cccc(Cl)c1 (configuration not stated)	5%	-16%	i	-12%	32%	-1%
CN(C)c1ccc(/C=C2/SC(=O)N(CCN=C3NS(=O)(=O)c4ccccc43)C2=O)cc1	5%	-44%	i	17%	13%	-20%
CCN1CCN(c2cc(N3CCN(C(=O)c4ccco4)CC3)c3c4c(onc24)-c2ccccc2C3=O)CC1	-21%	25µM*	?	-32%	-19%	0%
O=C(c1ccc(N2CCCCC2)c([N+](=O)[O-])c1)N1CCN(c2ccccn2)CC1	?	-40%	i	.	?	?
CC(=O)C1=C(C)NC(SCC(=O)c2ccc(C)cc2)=C(C#N)C1c1ccco1 (configuration not stated)	2.8µM*	.	.	.	?	.
Cc1ccc(NC(=O)NCc2cccn2C)cc1C	25%	-2%	i	-12%	17%	-4%
CCCSc1nnc(Sc2nnnn2-c2ccccc2)s1	-28%	-35%	?	?	1.6µM*	?
O=C(CSc1nnc2ccccn12)c1ccc2c(c1)OCCO2	?	-21%	i	2%	13µM*	?
C[C@@H]1CN([C@H](C)CO)S(=O)(=O)c2ccc(C#Cc3ccccc3)cc2O[C@@H]1CN(C)C(=O)CN(C)C	.	-51%	?	-22%	.	?
CCCC1=NN(C(=O)Cc2ccc(OC)cc2)C(O)(C(F)(F)F)C1 (configuration not stated)	?	-4%	?	10%	13µM*	?
COc1ccc(O)c(/C=N/n2c(-c3ccco3)csc2=Nc2cccnc2)c1	-26%	-39%	i	-22%	-20%	?
COc1cc(/C=N/N(c2ccccc2)c2ccccc2)ccc1O	?	-85%	i	?	1%	?
CCN1CCN(CCCNC(=O)c2ccc3c(c2)sc2nc(-c4ccc(C)cc4)cn23)CC1	.	-99%	.	.	.	-90%
Cc1ccc(SCCN2CCC(NC(=O)OCc3ccccc3)CCC2=O)cc1 (configuration not stated)	0%	-12%	i	-2%	2%	0%
Cc1ccsc1/C=N/NC(=O)c1nnn(-c2nonc2N)c1-c1ccccc1	20µM*	6%	i	8%	7.1µM*	-4%
COc1ccc(CCNC(=O)CS(=O)(=O)Cc2nc(-c3cccc(Cl)c3)oc2C)cc1OC	.	-5%	i	4%	.	-29%
Oc1cccc(-c2nc3ncccn3c2Nc2cccc(C(F)(F)F)c2)c1	.	-69%	?	?	.	13µM*
COc1ccc(NC(=O)c2cc(N3C(=O)C4C5CCC(C5)C4C3=O)ccc2Cl)c(OC)c1 (configuration not stated)	-3%	4%	i	-5%	4%	0%
C=CCn1c(=N)n(CC(=O)c2ccccc2)c2ccccc21	?	3%	i	-12%	-29%	-29%
CCCCOc1ccc(Cc2n[nH]c(=S)n2N)cc1	-9%	10%	i	-5%	-2%[10 µM]	20%
C#C[C@]1(O)CC[C@H]2[C@H]3[C@H](CC[C@@]21C)C1=C(CC(=O)CC1)C[C@@H]3C	-3%	.	.	.	-4%	.
CC[C@@H]1Cn2c(c3nc(-c4ccccc4)nc-3n(C)c2=O)N1	1%	.	.	.	-31%	.
C=CCNC(=S)Nc1ccc2nc(C)c(C)nc2c1	-6%	3%	i	27%	-37%	-3%
CCN(CC)c1ccc(CNc2ccc3c(c2)ncn3CC)cc1	-19%	-9%	?	-20%	49%	1%
SMILES	Gal4-VP16 FLuc	HepG2 viability	ATXN viability	ATXN2 expr inh	RORg inh	TGFb inhibitor
Cc1c(C(=O)N2CCCCC2)sc2ncnc(NCCN(C)C)c12	.	.	i	.	.	.
C=C(C(=O)C(C)(C)O)C(O)c1ccc([N+](=O)[O-])cc1 (configuration not stated)	-3%	.	.	.	-10%	.
CC(C)N1CCN(C(=O)c2cnn(-c3nccc(-c4ccc5c(c4)OCO5)n3)c2-c2ccco2)CC1	.	.	i	.	.	.
CCOc1ccc(NC(=O)CN(C)C(=O)c2ccc(=O)[nH]c2)cc1OCC	15%	0%	i	-3%	11µM*	-4%
COc1ccc(OC)c(NC(=O)CSc2c3c(nc4ccccc24)CCCC3)c1	.	13µM*	.	?	.	?
COc1cc(-c2cc3nc(NCc4cccc(Cl)c4)ccn3n2)cc(OC)c1OC	.	-56%	?	13µM*	.	?
COc1ccccc1C(=O)NNC1=C(C(=O)C(F)(F)F)CCC1	5µM*	-41%	?	?	0.56µM*	?
CCC(C)NC(=O)c1ccc2nc(CCc3ccccc3)oc2c1 (configuration not stated)	.	-16%	i	14%	.	3%
Cc1ccc(NC2=C(NCCO)C(=O)c3ccccc3C2=O)cc1	14%	-21%	i	24%	14%	?
CCOC(=O)c1c(C)n(CCNC(C)=O)c2ccc(OC)cc12	2%	-17%	i	7%	-1%	-2%
COc1ccc(C(C[N+](=O)[O-])c2c(C)cc3ccccn23)cc1 (configuration not stated)	-7%	18%	i	-5%[11.3 µM]	?	6%
C(=N\Nc1ccccn1)/c1ccc2c(c1)OCCO2	?	20%	i	11%	13µM*	34%
Cn1cc(/C=C(\C#N)C(=O)Nc2ncc(Cc3ccc(Cl)cc3)s2)c2ccccc21	2.5µM*	-2%	i	-15%	2µM*	19%
Cc1nc2c(OCc3ccc(C(F)(F)F)cc3)cccn2c1N(C)CC1CC1	.	10µM*	22µM*	35µM*	.	11µM*
CCCc1ccc2oc(C(=O)N(Cc3nccn3C)C(C)C)c(C)c2c1	-3%	6%	i	.	11µM*	?
COC(=O)[C@H](C)N(Cc1ccc(Cl)c(Cl)c1)S(=O)(=O)CCN1CCN(c2ccccc2)CC1	.	-7%	i	-12%	.	11µM*
COc1ccc(Cn2c(SCc3ccc(C)cc3)nc3cc(OC)c(OC)cc3c2=N)cc1Cl	1.4µM*	5.6µM*	16µM*	28µM*	4µM*	?
O=C1CC(=Nc2ccc([N+](=O)[O-])cc2)NN1c1c(Cl)cc(Cl)cc1Cl	.	-70%	i	.	.	16µM*
CC(C)(C)n1nnnc1C(c1ccc(C(F)(F)F)cc1)N(Cc1ccc(F)cc1)Cc1ccco1 (configuration not stated)	?	-21%	i	-12%	?	-27%
Cc1cc(NC(=O)c2c(F)cccc2Cl)n(-c2nc3ccccc3[nH]2)n1	7.1µM*	-88%	?	?	4.5µM*	?
Cc1occc1C(=O)N/N=C/c1sc(N2CCOCC2)nc1-c1ccccc1	?	-16%	i	-4%	13µM*	4%
O=C(Nc1ccc(Br)cc1)C1CCN(c2ncccn2)CC1	.	6%	?	6%	.	1%

Screening results deposited in PubChem BioAssay by National Center for Advancing Translational Sciences (NCATS).
